Records with an inconclusive call do not appear. A number with no mark means an inactive call. Calls of active or inactive are those of the source. Calls follow the shape of the dose curve; as a rule, active = well fitted curve in the direction sought with a large enough effect; inconclusive = small, poorly fitted or top-dose-only effect, or another doubt; inactive = no such curve, though single readings can be large; an effect the other way counts as inactive or inconclusive. Square brackets hold non-standard residues; d marks the D form. Peptide text beside a SMILES is read from it. 2Abz = Nc1ccccc1C(=O)O

Experiment [1] deals with Cellular tumor antigen p53 (Homo sapiens) (UniProt P04637). Description: Primary qHTS for small molecule compounds that upregulate eGFP-tagged delta133p53alpha (in N-terminal) cells. (AID 2060322). Also: nearly all actives have a fitted effect of over 75% in size. Also: potency is read from the fitted curve at half-maximal effect.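 As to activation: cells pre-induced with doxycycline then dosed without doxycycline; 0% = DMSO vehicle and 100% = reference activator.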 Conditions: NCI-H358 eGFP-delta133p53alpha fluorescence, 24 h; activation: hits give high values. A digest of the protocol: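 NCI-H358 cells pre-induced 24 h with 10 ng/ml doxycycline for eGFP-delta133p53alpha, plated dox-free and exposed 24 h at 37C to titrated compounds. Fixed, Hoechst-stained; gated GFP peak intensity by laser scanning cytometry, normalized to DMSO (0%) and 57.5 uM 5-azacytidine (100%).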

Experiment [2] deals with Aldehyde dehydrogenase, mitochondrial (Homo sapiens) (UniProt P05091). As to the kind of experiment: qHTS for Inhibitors of the Aldehyde Dehydrogenase Family (ALDH2) Primary screen (AID 2061308).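 Also: plate controls were vehicle for no effect and reference inhibitor for full effect; nearly all actives have a fitted effect of over 55% in size.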 Particulars: ALDH2 enzyme inhibition qHTS, 1536-well; series mostly up to 56 µM.
Experiment [3] addresses Retinaldehyde dehydrogenase 3 (Homo sapiens) (UniProt P47895). As to the kind of experiment: qHTS for Inhibitors of the Aldehyde Dehydrogenase Family (ALDH1A3) Primary screen (AID 2061315).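 Also: plate controls were DMSO vehicle for no effect and reference inhibitor for full effect.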 Conditions: ALDH inhibition qHTS; series mostly up to 56 µM. (qHTS replaces the single test concentration by a dilution series.)

Chain of Cellular tumor antigen p53 (Homo sapiens) (P04637 whole entry, looked up): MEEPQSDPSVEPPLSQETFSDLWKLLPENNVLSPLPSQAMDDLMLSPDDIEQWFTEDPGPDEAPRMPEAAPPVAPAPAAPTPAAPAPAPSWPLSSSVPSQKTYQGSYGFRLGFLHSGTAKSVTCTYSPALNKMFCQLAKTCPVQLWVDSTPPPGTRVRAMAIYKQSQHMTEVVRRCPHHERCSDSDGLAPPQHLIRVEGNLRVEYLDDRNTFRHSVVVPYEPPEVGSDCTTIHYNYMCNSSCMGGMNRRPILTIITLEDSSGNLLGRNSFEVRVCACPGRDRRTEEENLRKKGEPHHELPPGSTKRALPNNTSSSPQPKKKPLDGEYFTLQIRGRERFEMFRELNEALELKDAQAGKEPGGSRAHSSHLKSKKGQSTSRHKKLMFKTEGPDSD

For `CCC(C)C1NC(=O)C2CCCN2C(=O)C(C(C)C)NC(=O)c2ccccc2NC(=O)C(Cc2ccc(O)cc2)NC(=O)C(C)NC(=O)C(C(C)O)NC1=O` (stereo not given) (cyclo([2Abz]VPITAY); configuration not given here), in experiment [1], the activation was 0.763%. The Potency result in experiment [2] and in experiment [3] was “inactive” each time.
Regarding `C=C1C(O)C(OC(=O)c2ccccc2)C2C(C)(C(=O)O)CCCC2(C)C1CC/C(C)=C\CO` (stereo not given), the activation in experiment [1] was 11.5%. The Potency result in experiment [2] and in experiment [3] was “inactive” each time.
With `C/C(=C/CO)CCC1C(C)CCC2C(C)(C)CCCC12C` (stereo not given), in experiment [1], the activation was -9.92%. For the same molecule, the Potency entry in experiment [2] and in experiment [3] was “inactive” in each case.
As to `CC(C)/C=C1\NC(=O)C(C(C)C)n2c1nc1ccccc1c2=O` (stereo not given), the activation in experiment [1] was -10.7%. For the same molecule, the Potency entry in experiment [2] and in experiment [3] was “inactive” each time.
With `C=C1C(=O)O[C@@H]2C[C@H](C)C3=CC(=O)[C@H](O)[C@@]3(C)C[C@H]12`, the Potency in experiment [1] was 30.1 µM (active). The Potency entry in experiment [2] and in experiment [3] was “inactive” throughout.
As to `COc1c(-c2ccc(O)cc2)cc(OC)c2c1oc1cc(O)c(OC3OC(CO)C(O)C3O)cc12` (stereo not given), the activation in experiment [1] is 1.79%. For the same molecule, the Potency result in experiment [2] and in experiment [3] was “inactive” each time.
On to `C=C1C(O)CC2C(C(=O)O)=COC(O[C@@H]3O[C@H](COC(=O)/C=C/c4ccc(O)cc4)[C@@H](O)[C@H](O)[C@H]3O)C12` (stereo not given in full), for which the activation in experiment [1] was -6.87%. For the same molecule, the Potency result in experiment [2] and in experiment [3] was “inactive” throughout.
For the molecule `CC(C)CCC1(O)C(=O)C(C)(C)C(O[C@@H]2O[C@H](CO)[C@@H](O)[C@H](O)[C@H]2O)C(C)(C)C1O` (stereo not given in full), in experiment [1], the activation is 12.5%. Besides, the Potency entry in experiment [2] and in experiment [3] was “inactive” each time.
With `CC(=O)O[C@@H]1C[C@@H](C)[C@](O)(CCC2=CC(=O)OC2)[C@@]2(C)CCCC(C)(C)C12` (stereo not given in full), the activation in experiment [1] is -29.8%. Besides, the Potency result in experiment [2] and in experiment [3] was “inactive” each time.
Consider `CC1(CO)CC[C@]2(C(=O)O[C@@H]3O[C@H](CO)[C@@H](O)[C@H](O)[C@H]3O)CC[C@]3(C)C(=CCC4[C@@]5(C)CC[C@H](O[C@@H]6O[C@H](C(=O)O)[C@@H](O)[C@H](O)[C@H]6O)C(C)(C)C5CC[C@]43C)C2C1` (stereo not given in full), for which, in experiment [1], the activation is -4.46%. The Potency entry in experiment [2] and in experiment [3] was “inactive” each time.
For `C=C1CC2C3(C)C(O)CC(=O)C(C)(C)C3C(OC(C)=O)C(OC(C)=O)C2(C)C2C(=O)OC(C)(C(=O)OC)C(=O)C12C` (stereo not given), the activation in experiment [1] was -16.8%. Further, the Potency result in experiment [2] and in experiment [3] was “inactive” in each case.
As for `C/C=C(\C)C(=O)O[C@H]1C=CC(=O)O[C@H]1/C=C/[C@H](O)[C@@H](C)O`, the Potency in experiment [1] was 21.3 µM (active). The Potency entry in experiment [2] and in experiment [3] was “inactive” each time.
For `C=C1C(=O)OC2/C=C(\C)CC/C=C(\C=O)C(OC)C(OC(=O)C(C)CC)C12` (stereo not given), the Potency in experiment [1] is 16.6 µM (active). Also, the Potency result in experiment [2] and in experiment [3] was “inactive” each time.
Consider `C=CC1(C)C=C2CC[C@H]3[C@@](C)(C(=O)O)CCC[C@]3(C)C2CC1` (stereo not given in full), for which, in experiment [1], the activation is -0.763%. In addition, the Potency result in experiment [2] and in experiment [3] was “inactive” throughout.
Regarding `C=C1C[C@]23C[C@H]1[C@@H](O)C[C@H]2[C@@]12C=C[C@H](O)[C@@](C)(C(=O)O1)[C@H]2[C@@H]3C(=O)O`, in experiment [1], the activation was -13%. In addition, the Potency entry in experiment [2] and in experiment [3] was “inactive” in each case.
Regarding `Cc1cc(O)cc(O[C@@H]2O[C@H](CO)[C@@H](O)[C@H](O)[C@H]2O)c1`, in experiment [1], the activation is -6.11%. For the same molecule, the Potency entry in experiment [2] and in experiment [3] was “inactive” throughout.
Take `CCOc1ccc(S(=O)(=O)N2CCCCCC2)c2ccccc12`: the activation in experiment [1] was -13.7%. In addition, the Potency entry in experiment [2] and in experiment [3] was “inactive” throughout.
In the case of `Cc1ncc([N+](=O)[O-])n1CC(O)CN1CCOCC1` (stereo not given), the activation in experiment [1] was -11%. In addition, the Potency result in experiment [2] and in experiment [3] was “inactive” in each case.
For `C=C1C(=O)OC2C(OC(=O)C=C(C)C)C(C)=C3C(=O)C=C(C)C3C(O)C12` (stereo not given), the Potency in experiment [1] was 14.8 µM (active). In addition, the Potency entry in experiment [2] and in experiment [3] was “inactive” each time.
Take `C/C1=C\[C@H]2OC(=O)[C@@H](C)[C@@H]2CC/C(C(=O)O)=C/CC1`: in experiment [1], the activation was -5.34%. The Potency entry in experiment [2] and in experiment [3] was “inactive” throughout.

The record behind these values is PubChem BioAssay (NCATS).
